For test [1], the target named is human CYP2B6, CYP2B6 (gene 1555) (UniProt P20813). The test is described as follows: NVS_ADME_hCYP2B6: NovaScreen (NVS) CYP450-related Enzyme Activity (ADME) Assay for human CYP2B6 (AID 2283101). In short, it runs like this:
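Cell-free recombinant enzyme assay with a fluorogenic substrate; fluorescence intensity read 1 hour after dosing. Loss of signal relative to acetonitrile negative control indicates inhibition. Primary screen run in duplicate at 10 uM, actives then tested in concentration series.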

In test [2] the target is human CYP1A2, CYP1A2 (gene 1544) (UniProt P05177). The experiment in a line: NVS_ADME_hCYP1A2: NovaScreen (NVS) CYP450-related Enzyme Activity (ADME) Assay for human CYP1A2 (AID 2283102).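 For AC50: potency for inhibition since loss of fluorescence marks reduced CYP1A2 activity.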 In short, it runs like this:
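Inhibition scored as decrease in fluorescent product versus acetonitrile negative control. Enzyme: insect-cell recombinant human CYP1A2, substrate-specific, cell-free. Reading at 0.5 h; 10 uM duplicate initial screen with positive and negative controls on every plate.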

The target in test [3] is Cytochrome P450 2C18 (Homo sapiens) (UniProt P33260). The test is described as follows: NVS_ADME_hCYP2C18: NovaScreen (NVS) CYP450-related Enzyme Activity (ADME) Assay for human CYP2C18 (AID 2283103; active = hit-call score of the fitted dose curve at least 0.9, where 1 is the maximum; inactive = score below 0.9). In short, it runs like this: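 Enzyme activity measured by fluorescence 0.5 h after compound addition, using recombinant CYP2C18 and a specific substrate. Actives from duplicate 10 uM screening were retested in concentration series (top 20 uM); acetonitrile served as negative baseline.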

Test [4] addresses human CYP2C8, CYP2C8 (gene 1558) (UniProt P10632). The test is described as follows: NVS_ADME_hCYP2C8: NovaScreen (NVS) CYP450-related Enzyme Activity (ADME) Assay for human CYP2C8 (AID 2283104; active = hit-call score of the fitted dose curve at least 0.9, where 1 is the maximum; inactive = score below 0.9). In short, it runs like this: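 Fluorescence readout of substrate turnover by recombinant CYP2C8 after 0.5 h, baseline acetonitrile. Single-concentration duplicate screen at 10 uM preceded singleton concentration series (max 20 uM) for compounds passing the inhibition threshold.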

In test [5] the target is human CYP2J2, CYP2J2 (gene 1573) (UniProt P51589). The experiment in a line: NVS_ADME_hCYP2J2: NovaScreen (NVS) CYP450-related Enzyme Activity (ADME) Assay for human CYP2J2 (AID 2283106). In short, it runs like this:
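Chemicals were first tested at 10 uM in duplicate, and hits meeting criteria such as 30% inhibition were run in singleton concentration series with a 20 uM top concentration. Enzyme activity of recombinant CYP2J2 was measured by fluorescence after 1 h, relative to acetonitrile.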

Test [6] has as its target human CYP2C9, CYP2C9 (gene 1559) (UniProt P11712). The test is described as follows: NVS_ADME_hCYP2C9: NovaScreen (NVS) CYP450-related Enzyme Activity (ADME) Assay for human CYP2C9 (AID 2283108). In short, it runs like this:
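Fluorescence readout of CYP2C9 activity (SF9-expressed human enzyme) at 0.75 h. The primary screen used 10 uM in duplicate, with concentration-response follow-up for actives; acetonitrile was the negative control.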

Test [7] has as its target Cytochrome P450 2C19 (Homo sapiens) (UniProt P33261). The experiment in a line: NVS_ADME_hCYP2C19: NovaScreen (NVS) CYP450-related Enzyme Activity (ADME) Assay for human CYP2C19 (AID 2283113).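 For AC50: potency for inhibition seen as loss of fluorescent signal.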 In short, it runs like this: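 Biochemical CYP2C19 inhibition screen: insect-cell recombinant protein plus fluorescent substrate, 1 h, fluorescence intensity. Acetonitrile defined baseline activity. Single 10 uM concentration in duplicate, with concentration-response follow-up for actives.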

In test [8] the target is Cytochrome P450 3A4 (Homo sapiens) (UniProt P08684). The test is described as follows: NVS_ADME_hCYP3A4: NovaScreen (NVS) CYP450-related Enzyme Activity (ADME) Assay for human CYP3A4 (AID 2283110). In short, it runs like this: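 Compounds screened in duplicate at 10 uM, with follow-up concentration-response for actives, against insect-cell-expressed recombinant enzyme. Activity read by fluorescence 0.33 h after dosing; loss of signal versus acetonitrile control indicates inhibition.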

For test [9], the target named is human CYP2D6, CYP2D6 (gene 1565) (UniProt P10635). The experiment in a line: NVS_ADME_hCYP2D6: NovaScreen (NVS) CYP450-related Enzyme Activity (ADME) Assay for human CYP2D6 (AID 2283107). In short, it runs like this: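 Biochemical fluorescence assay, insect-cell-derived enzyme. Read at 1 h; inhibition taken from loss of signal against acetonitrile. Screened at 10 uM in duplicate, with concentration series for actives.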

Test [10] has as its target human CYP4F12, CYP4F12 (gene 66002) (UniProt Q9HCS2). The experiment in a line: NVS_ADME_hCYP4F12: NovaScreen (NVS) CYP450-related Enzyme Activity (ADME) Assay for human CYP4F12 (AID 2283111). In short, it runs like this:
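Recombinant enzyme with a fluorescent substrate, signal read at 0.5 h post-dose; activity loss analysed relative to acetonitrile. Compounds first run in duplicate at 10 uM, with follow-up concentration-response testing of actives.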

Where “and” joins values, the source holds several entries; their conditions need not be identical. Identical values can stand only once. Records with an inconclusive call do not appear. Calls of active or inactive are those of the source. Rule for the calls, unless noted: active = hit-call score of the fitted dose curve at least 0.9, where 1 is the maximum; inconclusive = response in the unintended direction; inactive = score below 0.9.

This passage reports AC50 and outcome results from PubChem BioAssay (EPA / NIEHS).

Cytochrome P450 3A4 (Homo sapiens), sequence (P08684 whole entry, looked up): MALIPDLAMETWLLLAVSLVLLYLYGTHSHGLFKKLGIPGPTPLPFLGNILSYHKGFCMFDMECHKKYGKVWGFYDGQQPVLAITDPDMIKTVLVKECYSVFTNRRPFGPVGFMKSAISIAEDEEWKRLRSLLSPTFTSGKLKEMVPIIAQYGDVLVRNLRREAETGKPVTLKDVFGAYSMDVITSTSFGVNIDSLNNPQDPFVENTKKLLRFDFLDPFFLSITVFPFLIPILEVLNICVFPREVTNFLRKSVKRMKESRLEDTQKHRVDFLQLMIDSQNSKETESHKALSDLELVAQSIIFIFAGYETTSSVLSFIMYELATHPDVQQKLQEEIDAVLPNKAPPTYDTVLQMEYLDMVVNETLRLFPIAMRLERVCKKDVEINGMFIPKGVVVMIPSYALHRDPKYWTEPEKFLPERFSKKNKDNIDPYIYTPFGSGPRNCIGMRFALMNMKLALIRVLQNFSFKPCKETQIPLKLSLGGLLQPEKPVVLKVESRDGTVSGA
human CYP1A2, CYP1A2 (gene 1544), sequence (P05177 whole entry, looked up): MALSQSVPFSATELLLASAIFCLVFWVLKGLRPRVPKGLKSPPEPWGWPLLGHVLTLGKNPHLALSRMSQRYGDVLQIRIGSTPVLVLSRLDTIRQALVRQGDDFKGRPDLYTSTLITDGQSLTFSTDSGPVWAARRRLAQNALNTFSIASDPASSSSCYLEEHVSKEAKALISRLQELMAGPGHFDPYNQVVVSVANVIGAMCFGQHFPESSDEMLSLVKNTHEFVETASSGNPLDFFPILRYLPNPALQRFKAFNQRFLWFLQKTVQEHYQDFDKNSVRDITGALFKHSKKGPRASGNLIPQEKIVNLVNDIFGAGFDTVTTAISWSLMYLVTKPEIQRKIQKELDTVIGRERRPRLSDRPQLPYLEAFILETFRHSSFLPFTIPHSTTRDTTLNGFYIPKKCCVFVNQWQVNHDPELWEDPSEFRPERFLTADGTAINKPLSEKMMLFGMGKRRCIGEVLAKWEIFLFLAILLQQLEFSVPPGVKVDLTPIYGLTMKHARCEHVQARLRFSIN
human CYP2C8, CYP2C8 (gene 1558), sequence (P10632 whole entry, looked up): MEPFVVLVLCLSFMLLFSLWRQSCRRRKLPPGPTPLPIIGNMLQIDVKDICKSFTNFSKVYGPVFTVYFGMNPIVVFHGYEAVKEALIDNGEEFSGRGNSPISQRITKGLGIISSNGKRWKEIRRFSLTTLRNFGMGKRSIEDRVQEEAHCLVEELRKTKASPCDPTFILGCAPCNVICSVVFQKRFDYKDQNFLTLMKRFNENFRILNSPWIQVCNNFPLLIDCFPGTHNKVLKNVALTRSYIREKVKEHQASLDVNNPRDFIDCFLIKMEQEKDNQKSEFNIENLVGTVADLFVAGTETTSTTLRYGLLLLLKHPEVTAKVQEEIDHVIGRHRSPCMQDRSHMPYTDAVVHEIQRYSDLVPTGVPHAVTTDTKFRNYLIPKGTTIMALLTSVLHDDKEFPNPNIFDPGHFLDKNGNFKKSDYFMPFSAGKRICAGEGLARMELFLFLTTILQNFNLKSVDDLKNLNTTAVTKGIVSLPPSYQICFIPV
human CYP2C9, CYP2C9 (gene 1559), sequence (P11712 whole entry, looked up): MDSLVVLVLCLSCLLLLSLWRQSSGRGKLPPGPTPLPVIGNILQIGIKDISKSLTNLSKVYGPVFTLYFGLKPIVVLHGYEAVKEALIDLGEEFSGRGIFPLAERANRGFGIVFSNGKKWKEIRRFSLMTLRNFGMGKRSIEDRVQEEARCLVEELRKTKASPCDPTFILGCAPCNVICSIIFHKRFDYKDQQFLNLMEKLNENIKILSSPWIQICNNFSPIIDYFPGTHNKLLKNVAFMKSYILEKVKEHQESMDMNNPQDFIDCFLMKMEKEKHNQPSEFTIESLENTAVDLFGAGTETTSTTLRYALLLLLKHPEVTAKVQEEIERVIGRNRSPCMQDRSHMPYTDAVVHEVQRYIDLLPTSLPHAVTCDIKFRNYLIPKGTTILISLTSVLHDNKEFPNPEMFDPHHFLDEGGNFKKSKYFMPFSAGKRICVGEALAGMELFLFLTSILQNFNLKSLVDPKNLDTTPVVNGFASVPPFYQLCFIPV
human CYP2D6, CYP2D6 (gene 1565), sequence (P10635 whole entry, looked up): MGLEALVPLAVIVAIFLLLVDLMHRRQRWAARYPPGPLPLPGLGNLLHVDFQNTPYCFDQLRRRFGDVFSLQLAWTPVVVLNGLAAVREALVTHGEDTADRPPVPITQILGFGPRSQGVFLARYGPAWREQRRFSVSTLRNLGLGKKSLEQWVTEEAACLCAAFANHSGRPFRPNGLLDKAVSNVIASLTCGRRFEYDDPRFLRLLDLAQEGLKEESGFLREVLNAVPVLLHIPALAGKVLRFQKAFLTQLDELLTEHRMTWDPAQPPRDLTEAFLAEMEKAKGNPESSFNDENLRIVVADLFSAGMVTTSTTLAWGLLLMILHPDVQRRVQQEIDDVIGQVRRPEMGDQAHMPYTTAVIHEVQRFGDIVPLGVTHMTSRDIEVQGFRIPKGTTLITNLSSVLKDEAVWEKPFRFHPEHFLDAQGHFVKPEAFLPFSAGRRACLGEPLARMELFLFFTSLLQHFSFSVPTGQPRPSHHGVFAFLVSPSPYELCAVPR
human CYP2J2, CYP2J2 (gene 1573), sequence (P51589 whole entry, looked up): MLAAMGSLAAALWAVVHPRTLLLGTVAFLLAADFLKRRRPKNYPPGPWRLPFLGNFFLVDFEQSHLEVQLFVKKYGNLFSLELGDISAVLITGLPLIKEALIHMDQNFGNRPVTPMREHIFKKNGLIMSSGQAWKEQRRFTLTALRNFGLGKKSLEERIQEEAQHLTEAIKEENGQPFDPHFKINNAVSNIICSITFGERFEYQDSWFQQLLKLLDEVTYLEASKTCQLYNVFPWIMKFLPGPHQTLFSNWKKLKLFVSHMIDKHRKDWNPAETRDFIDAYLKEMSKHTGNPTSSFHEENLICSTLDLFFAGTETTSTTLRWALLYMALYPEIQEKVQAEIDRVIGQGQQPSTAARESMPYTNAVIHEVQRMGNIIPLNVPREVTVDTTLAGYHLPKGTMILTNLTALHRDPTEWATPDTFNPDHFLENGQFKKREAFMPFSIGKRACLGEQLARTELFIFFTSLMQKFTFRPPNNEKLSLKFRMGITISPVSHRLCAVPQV
human CYP2B6, CYP2B6 (gene 1555), sequence (P20813 whole entry, looked up): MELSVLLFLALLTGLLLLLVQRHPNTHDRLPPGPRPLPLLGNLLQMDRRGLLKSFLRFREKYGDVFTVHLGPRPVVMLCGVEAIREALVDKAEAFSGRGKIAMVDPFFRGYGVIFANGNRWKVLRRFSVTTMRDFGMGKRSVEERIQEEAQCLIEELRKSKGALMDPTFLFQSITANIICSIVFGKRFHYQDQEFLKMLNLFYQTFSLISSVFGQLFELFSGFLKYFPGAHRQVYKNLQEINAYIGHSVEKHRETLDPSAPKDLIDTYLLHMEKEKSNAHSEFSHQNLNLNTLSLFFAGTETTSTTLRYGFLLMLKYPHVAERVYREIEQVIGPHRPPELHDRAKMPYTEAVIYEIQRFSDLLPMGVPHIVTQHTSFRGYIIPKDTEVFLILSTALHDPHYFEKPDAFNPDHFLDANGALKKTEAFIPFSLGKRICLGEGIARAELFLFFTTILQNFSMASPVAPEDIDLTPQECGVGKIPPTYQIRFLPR
Cytochrome P450 2C18 (Homo sapiens), sequence (P33260 whole entry, looked up): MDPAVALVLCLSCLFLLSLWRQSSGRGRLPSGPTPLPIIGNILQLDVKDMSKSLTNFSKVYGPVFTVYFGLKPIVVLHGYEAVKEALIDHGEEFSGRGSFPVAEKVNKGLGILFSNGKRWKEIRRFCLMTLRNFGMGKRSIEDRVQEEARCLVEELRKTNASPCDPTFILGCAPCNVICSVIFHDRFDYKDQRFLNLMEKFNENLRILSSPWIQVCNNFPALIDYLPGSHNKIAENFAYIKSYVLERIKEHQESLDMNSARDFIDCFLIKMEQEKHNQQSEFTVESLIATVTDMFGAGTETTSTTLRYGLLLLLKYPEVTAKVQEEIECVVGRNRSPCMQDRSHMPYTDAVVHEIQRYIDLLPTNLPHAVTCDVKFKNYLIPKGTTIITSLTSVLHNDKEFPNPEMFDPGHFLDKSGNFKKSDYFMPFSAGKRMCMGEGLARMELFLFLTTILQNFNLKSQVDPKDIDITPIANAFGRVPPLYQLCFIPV
human CYP4F12, CYP4F12 (gene 66002), sequence (Q9HCS2 whole entry, looked up): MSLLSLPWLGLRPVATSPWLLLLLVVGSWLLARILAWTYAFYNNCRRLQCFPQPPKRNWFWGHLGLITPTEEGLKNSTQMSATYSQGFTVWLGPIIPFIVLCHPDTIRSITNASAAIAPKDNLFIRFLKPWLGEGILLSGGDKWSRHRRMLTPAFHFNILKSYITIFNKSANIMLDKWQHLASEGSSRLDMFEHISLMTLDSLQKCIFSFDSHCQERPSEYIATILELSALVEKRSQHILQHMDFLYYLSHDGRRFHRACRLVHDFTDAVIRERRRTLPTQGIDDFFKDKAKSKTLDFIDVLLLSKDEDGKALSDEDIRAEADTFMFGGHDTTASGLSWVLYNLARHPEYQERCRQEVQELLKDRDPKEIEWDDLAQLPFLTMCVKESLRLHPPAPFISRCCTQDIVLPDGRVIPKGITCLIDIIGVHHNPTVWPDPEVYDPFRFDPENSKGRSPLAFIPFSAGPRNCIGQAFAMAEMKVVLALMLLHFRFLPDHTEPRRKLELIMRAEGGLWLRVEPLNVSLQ

For `CCOP(=S)(OCC)Oc1ccc2c(C)c(Cl)c(=O)oc2c1`, the AC50 in test [1] was 0.433 µM (active); in [2], 1.17 µM (active); in test [3] it was 0.734 µM (active); in [5] it was 0.0646 µM (active); in [6] it was 0.798 µM (active); in test [7], 0.428 µM (active). In test [4], the outcome was inactive.
As for `CC[C@H](C)[C@H]1O[C@]2(C=C[C@@H]1C)C[C@@H]1C[C@@H](C/C=C(\C)[C@@H](O[C@H]3C[C@H](OC)[C@@H](O[C@H]4C[C@H](OC)[C@@H](NC)[C@H](C)O4)[C@H](C)O3)[C@@H](C)/C=C/C=C3\CO[C@@H]4[C@H](O)C(C)=C[C@@H](C(=O)O1)[C@]34O)O2`, the values for the AC50 in test [1], in test [3] and in [7] were 8.42 µM (active), 5.39 µM (active) and 10 µM (active), respectively.
Regarding `CC(C1CC1)C(O)(Cn1cncn1)c1ccc(Cl)cc1` (stereo not drawn), the AC50 in test [1] is 6.32 µM (active); in test [3] it was 3.26 µM (active); in test [6], 54.7 nM (active) and 47.4 nM (active); in test [8], 4.56 µM (active); in test [7] it was 0.111 µM (active).
For the compound `CCC(=O)Nc1ccc(Cl)c(Cl)c1`, the AC50 in [2] was 2.03 µM (active).
As to `O=[N+]([O-])c1cc(C(F)(F)F)c(Cl)c([N+](=O)[O-])c1Nc1ncc(C(F)(F)F)cc1Cl`, in [2], the compound was called inactive. For the same compound, the AC50 in [6] was 1.84 µM (active); in [7], 1.39 µM (active).
Regarding `CN(C)C(=O)Nc1cccc(C(F)(F)F)c1`, in test [2], the AC50 is 5.3 µM (active).
Regarding `CC(COc1ccc(Oc2ccccc2)cc1)Oc1ccccn1` (stereo not drawn), in [2], the compound was classed as inactive. The AC50 in [7] was 13.7 µM (active).
Regarding `FC(F)C(F)(F)OCC(Cn1cncn1)c1ccc(Cl)cc1Cl` (stereo not drawn), the AC50 was 3.74 µM (active) in test [1]; 4.85 µM (active) in test [2]; 0.915 µM (active) in test [3]; 2.91 µM (active) in test [6]; 6.4 µM (active) in test [8]; 0.00646 µM (active) in test [7].
Take `CCCSP(=O)(OCC)Oc1ccc(Br)cc1Cl` (stereo not drawn): the AC50 in [1] was 11.3 µM (active); in test [2] it was 5.19 µM (active); in [3], 3.45 µM (active); in test [6], 7.09 µM (active); in [7], 10 µM (active).
With `C[Si](Cn1cncn1)(c1ccc(F)cc1)c1ccc(F)cc1`, the AC50 in test [1] is 0.238 µM (active); in [3], 0.645 µM (active); in test [6], 1.04 µM (active); in test [7], 0.0366 µM (active). In addition, the result in test [5] was inactive.
Regarding `CNc1cnn(-c2cccc(C(F)(F)F)c2)c(=O)c1Cl`, the AC50 in test [2] was 5.43 µM (active); in [7] it was 4.35 µM (active).
With `CCCOCC(=Nc1ccc(Cl)cc1C(F)(F)F)n1ccnc1`, the AC50 was 1.58 µM (active) in [1]; 7.01 µM (active) in test [2]; 4.78 µM (active) in test [3]; 3.77 µM (active) in test [4]; 0.101 µM (active) in [5]; 6.7 µM (active) in test [9]. The AC50 in [6] was 4.36 µM (active); in test [8], 0.522 µM (active); in test [7] it was 0.16 µM (active).
For the compound `CCCCSP(=O)(SCCCC)SCCCC`, the AC50 in [2] is 8.52 µM (active). The call in [9] and in test [7] was inactive.
On to `COP(=O)(OC)SCn1c(=O)oc2cc(Cl)cnc21`, for which the AC50 in test [1] is 9 µM (active); in [7], 4.57 µM (active).
For the compound `CSc1nc(NC(C)C)nc(NC(C)C)n1`, the AC50 is 5.92 µM (active) in test [2] and 13.4 µM (active) in [7]. In test [5], the result was inactive.
In the case of `C#CC(C)(C)NC(=O)c1cc(Cl)cc(Cl)c1`, the AC50 was 10 µM (active) in test [2], 2.67 µM (active) in [3] and 1.34 µM (active) in test [5].
For the compound `CCOP(=S)(OCC)Oc1ccc([N+](=O)[O-])cc1`, the AC50 is 0.99 µM (active) in [1]; 2.2 µM (active) in test [2]; 1.95 µM (active) in test [3]; 0.609 µM (active) in test [5]; 2.62 µM (active) in test [6]; 0.21 µM (active) in test [7]. The call in test [9] was inactive.
Turning to `CCc1cccc(CC)c1N(COC)C(=O)CCl`, the AC50 was 1.58 µM (active) in test [1] and 6.1 µM (active) in test [7].
Turning to `CCOC(=O)CC(SP(=O)(OC)OC)C(=O)OCC` (stereo not drawn), the AC50 is 2.49 µM (active) in test [1], 1.98 µM (active) in test [6] and 9.39 µM (active) in test [7]. Moreover, the compound was classed as inactive in [2], in test [3], in test [4] and in test [8].
Consider `Nc1c(Cl)cc([N+](=O)[O-])cc1Cl`, for which the AC50 was 3.48 µM (active) in test [1] and 2.28 µM (active) in test [2]. The call in test [9] and in test [7] was inactive.
On to `CCc1cccc(C)c1N(C(=O)CCl)C(C)COC` (stereo not drawn), for which the AC50 in [1] is 2.11 µM (active); in [7], 4.6 µM (active).
For `Cc1cc(C2CC2)nc(Nc2ccccc2)n1`, the AC50 in test [2] was 2.87 µM (active); in [6] it was 7 µM (active). Besides, in test [7], the compound was called inactive.
As to `CCCCOC(=O)c1ccccc1C(=O)O`, the result in test [2], in test [4] and in [7] was inactive.
As to `S=C1NCCN1`, the compound was called inactive in [3], in test [6] and in test [7].
Take `CC1(C(=O)Nc2ccc(O)c(Cl)c2Cl)CCCCC1`: the AC50 in [6] is 2.58 µM (active); in [7], 6.6 µM (active).
In the case of `CN(C)[C@@H]1C(=O)C(C(N)=O)=C(O)[C@@]2(O)C(=O)C3=C(O)c4c(O)cccc4[C@@](C)(O)[C@H]3[C@H](O)[C@@H]12`, the compound was called inactive in [9]. In addition, the AC50 in [10] was 0.0105 µM (active).
Regarding `CON=C(C(=O)OC)c1ccccc1CON=C(C)c1cccc(C(F)(F)F)c1`, the AC50 in [3] is 1.21 µM (active); in test [7], 2.26 µM (active).
For the compound `CCCCOC(=O)[C@@H](C)Oc1ccc(Oc2ccc(C#N)cc2F)cc1`, the AC50 in test [7] was 10 µM (active).
